An excerpt weighted towards active compounds, which were near 19% of everything screened.
HT1080 IDH1KD tx – toxicity to HT-1080 IDH1 knockdown cells (counter line). HT-1080 IDH1 knockdown viability, ATP luminescence, 48 h. Potency, µM (top dose mostly 46.1 µM), inactives show at the top dose activity, negative = toxicity, most hits filed as cytotoxic. 2% of 360,000 active. AID 686971;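 note: 0% = DMSO wells and -100% = cell-free medium wells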
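Viability of IDH1-knockdown HT-1080 fibrosarcoma cells was assessed by CellTiter-Glo after 48 h at 37 °C with titrated compound; concentration-effect curves were classified by fit quality and response size.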
DT40 TDP1 CPT – DT40-hTDP1 cell growth loss with CPT. chicken DT40 Tdp1-/-;hTDP1 cells + 20 nM CPT, ATP luminescence, 48 h. Potency, µM (top dose mostly 46.2 µM), inactives show at the highest dose activity change, negative = growth inhibition, hits mostly inhibitors. 12% of 420,000 active; note: nearly all actives have a fitted effect of over 55% in size
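Chicken DT40 Tdp1-/- cells stably complemented with human TDP1 were seeded at 400 cells/well in medium containing 20 nM camptothecin, exposed to pin-transferred compounds, and grown at 37 °C for at least 48 hr. Viability was read as ATP luminescence.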
KB-3-1 tox – KB-3-1 parental cell cytotoxicity | KB-3-1 viability, CellTiter-Glo ATP luminescence, 72 h | Potency, µM (top dose mostly 46.1 µM), most hits filed as cytotoxic | 1.4% of 400,000 active; note: nearly all actives have a fitted effect of over 60% in size
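Cytotoxicity measured as CellTiter-Glo luminescence after 72 h at 37 C. Compound titrations were pinned onto drug-naive KB-3-1 parental adenocarcinoma cells grown in DMEM with 10% FBS, and normalized data fitted to concentration-response curves.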
KB-V1 MDR tox – KB-V1 MDR subline cytotoxicity; KB-V1 MDR cells viability, CellTiter-Glo, 72 h; Potency, µM (series often up to 46.1 µM), most hits filed as cytotoxic; 3.4% of 400,000 active; note: nearly all actives have a fitted effect of over 60% in size
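Luminescent ATP read-out (CellTiter-Glo, 10 min) measures survival of drug-selected KB-V1 MDR cells after 72 h, 37 degrees C compound exposure. Medium: phenol-red-free DMEM, 10% FBS. Values from fitted concentration-response curves.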
HT1080-NT tox – kills 2HG-producing HT-1080-NT fibrosarcoma cells; HT-1080-NT fibrosarcoma viability, CellTiter-Glo ATP luminescence, 48 h; Potency, µM (doses to about 46.1 µM), without a hit: at the top dose activity, negative = less viability, hits mostly cytotoxic; 1.6% of 360,000 active;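 note: NT is the 2HG producing partner of a matched IDH1 knockdown line; 0% = DMSO-treated cells and -100% = media-only wells without cells; nearly all actives have a fitted effect of over 55% in size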
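HT-1080-NT; 750 cells/well; 5% FBS RPMI; 48 h compound, 37 degrees C; CellTiter-Glo luminescence; curve fitting and curve-class assignment.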
DT40 TDP1 no CPT – qHTS for Inhibitors of human tyrosyl-DNA phosphodiesterase 1 (TDP1): qHTS in cells in absence of CPT; DT40 Tdp1-/- hTDP1 cells, no CPT, ATP luminescence, 48 h; 15% of 420,000 active; Potency, µM (titrated, usually from 46.2 µM), without a hit: at the highest dose activity change, negative = growth inhibition, most hits filed as inhibitors; note: nearly all actives have a fitted effect of over 55% in size
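Chicken DT40 Tdp1-/- cells stably complemented with human TDP1 were seeded at 400 cells/well with DMSO in place of 20 nM camptothecin. After compound pinning, cells grew at least 48 hr at 37 °C; viability read by CellTiter-Glo luminescence.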
* hit, by the source's call; [ ] = remark or other dose. Calls come from the whole dose curve; as a rule, active = well fitted curve in the direction sought with a large enough effect; inconclusive = small, poorly fitted or top-dose-only effect, or another doubt; inactive = no such curve, though single readings can be large; an effect the other way counts as inactive or inconclusive. Unless noted, % is set by controls: 0 for no effect and ±100 for the full control effect; potency is the fitted concentration of half-maximal effect.

How did COc1cccc(NC(=O)N2CCc3nc(Nc4cc(Cl)cc(Cl)c4)ncc3C2)c1 do in these assays?
HT1080 IDH1KD tx: -13%; DT40 TDP1 CPT: inconclusive; KB-3-1 tox: inconclusive; KB-V1 MDR tox: inactive; HT1080-NT tox: inconclusive; DT40 TDP1 no CPT: 23µM*

What do the screens show for `CCCNC(=O)c1c2c(nc3ccccc13)C(=O)N(C1CCCCC1)C2`?
DT40 TDP1 CPT: -3%; KB-3-1 tox: inactive; KB-V1 MDR tox: inactive; DT40 TDP1 no CPT: -21%

How did Cc1ccc(-c2nc3ccc(Cl)cn3c2CC2CCCCC2)cc1 do in these assays?
HT1080 IDH1KD tx: 19%; DT40 TDP1 CPT: -20%; KB-3-1 tox: inactive; KB-V1 MDR tox: inconclusive; HT1080-NT tox: 12%; DT40 TDP1 no CPT: inconclusive

How did C/C=C/C1=CC(=O)C[C@H](c2ccc(OC)c(OC)c2)C1 do in these assays?
HT1080 IDH1KD tx: 1%; DT40 TDP1 CPT: inconclusive; KB-3-1 tox: inactive; KB-V1 MDR tox: inactive; HT1080-NT tox: 1%; DT40 TDP1 no CPT: inconclusive

What do the screens show for `CCC(=O)N1CCc2cc(S(=O)(=O)CCC(=O)N3CCN(c4cccc(C)c4)C(C)C3)ccc21` (stereo not given)?
DT40 TDP1 CPT: 12µM*; KB-3-1 tox: inactive; KB-V1 MDR tox: inactive; DT40 TDP1 no CPT: 4.6µM*

How did CN(c1ccccc1)S(=O)(=O)c1ccc(Cl)c(C(=O)Nc2ccncc2)c1 do in these assays?
HT1080 IDH1KD tx: -19%; DT40 TDP1 CPT: 18µM*; KB-3-1 tox: inactive; KB-V1 MDR tox: inconclusive; HT1080-NT tox: -8%; DT40 TDP1 no CPT: 16µM*

How did CCOC(=O)[C@H]1[C@H]2COc3ccc(OC)cc3[C@@H]2N2C(=O)c3ccc(Cl)cc3NC(=O)[C@@]12C do in these assays?
HT1080 IDH1KD tx: 4%; DT40 TDP1 CPT: inconclusive; KB-3-1 tox: inactive; KB-V1 MDR tox: inactive; HT1080-NT tox: -14%; DT40 TDP1 no CPT: inconclusive

How did Cc1ccccc1OCCN1C(=O)c2ccccc2C1=O do in these assays?
HT1080 IDH1KD tx: 5%; DT40 TDP1 CPT: -13%; KB-3-1 tox: inactive; KB-V1 MDR tox: inactive; HT1080-NT tox: 2%; DT40 TDP1 no CPT: -4%

Results for CCn1ncc(C2=NOC(C(=O)Nc3cnn(C45CC6CC(CC(C6)C4)C5)c3)C2)c1C (stereo not given) ?
HT1080 IDH1KD tx: inconclusive; DT40 TDP1 CPT: inconclusive; KB-3-1 tox: inconclusive; KB-V1 MDR tox: 3.3µM*; HT1080-NT tox: inconclusive; DT40 TDP1 no CPT: inconclusive

What do the screens show for `COc1ncnc2c1ncn2CCCN1CCN(Cc2ccc(C)cc2)CC1`?
HT1080 IDH1KD tx: 2%; DT40 TDP1 CPT: 9%; KB-3-1 tox: inactive; KB-V1 MDR tox: inconclusive; HT1080-NT tox: 4%; DT40 TDP1 no CPT: -8%

Results for Cc1[nH]c2ccccc2c1C(=O)C(=O)NCc1cccs1 ?
HT1080 IDH1KD tx: 8%; DT40 TDP1 CPT: 5%; KB-3-1 tox: inactive; KB-V1 MDR tox: inactive; HT1080-NT tox: 2%; DT40 TDP1 no CPT: inconclusive

Results for COc1cc(OC)c(NC2=CC(=O)C(=O)c3ccccc32)cc1Cl ?
HT1080 IDH1KD tx: 8.2µM*; DT40 TDP1 CPT: 12µM*; KB-3-1 tox: 4.6µM*; KB-V1 MDR tox: 4.1µM*; HT1080-NT tox: 21µM*; DT40 TDP1 no CPT: 18µM*

Results for COc1cccc(CN2CCCC(c3nc(-c4ccncc4)ncc3-c3ccccc3)C2)c1O (stereo not given) ?
DT40 TDP1 CPT: inconclusive; DT40 TDP1 no CPT: 16µM*

What do the screens show for `COc1ccc2[nH]cc(/C=C/C(=O)c3ccccc3)c2c1`?
HT1080 IDH1KD tx: 18µM*; DT40 TDP1 CPT: inconclusive; KB-3-1 tox: inactive; KB-V1 MDR tox: inactive; HT1080-NT tox: 18µM*; DT40 TDP1 no CPT: inconclusive

Results for Cn1ccc2c(N3CCCCCC3)cc3c(c21)C1CCC3O1 (stereo not given) ?
HT1080 IDH1KD tx: inconclusive; DT40 TDP1 CPT: 21µM*; KB-3-1 tox: inactive; KB-V1 MDR tox: inactive; HT1080-NT tox: -4%; DT40 TDP1 no CPT: inconclusive

What do the screens show for `CCOC(=O)N1CCN(C(=O)C(C)N(c2ccc(Oc3ccccc3)cc2)S(C)(=O)=O)CC1` (stereo not given)?
HT1080 IDH1KD tx: 4%; DT40 TDP1 CPT: inconclusive; KB-3-1 tox: inactive; KB-V1 MDR tox: inconclusive; HT1080-NT tox: 12%; DT40 TDP1 no CPT: 13µM*

Results for COc1ccc(-c2cc3nc(-c4ccccc4)cc(N4CCCC(O)C4)n3n2)cc1 (stereo not given) ?
HT1080 IDH1KD tx: 21µM*; DT40 TDP1 CPT: 16µM*; KB-3-1 tox: inactive; KB-V1 MDR tox: inactive; HT1080-NT tox: inconclusive; DT40 TDP1 no CPT: 12µM*

Results for O=C(CNCC1CCCCC1)Nc1ccc(OC(F)(F)F)cc1 ?
HT1080 IDH1KD tx: -1%; DT40 TDP1 CPT: -15%; KB-3-1 tox: inactive; KB-V1 MDR tox: inactive; HT1080-NT tox: -8%; DT40 TDP1 no CPT: -10%

What do the screens show for `Cc1nn2c(-c3ccco3)nnc2c2ccccc12`?
HT1080 IDH1KD tx: -18%; DT40 TDP1 CPT: inconclusive; KB-3-1 tox: inconclusive; KB-V1 MDR tox: inconclusive; HT1080-NT tox: -10%; DT40 TDP1 no CPT: 21µM*

Results for Fc1ccc(/C=N/NC(=S)Nc2cccnc2)cc1F ?
HT1080 IDH1KD tx: 15%; DT40 TDP1 CPT: inconclusive; KB-3-1 tox: inactive; KB-V1 MDR tox: inactive; HT1080-NT tox: 7%; DT40 TDP1 no CPT: inconclusive

How did CCc1ccc2c(c1)NC(c1ccc(C)cc1)=NC(c1cccs1)=N2 do in these assays?
DT40 TDP1 CPT: inconclusive; KB-3-1 tox: inactive; KB-V1 MDR tox: inactive; DT40 TDP1 no CPT: 26µM*

Results for Cc1ccc2nc(COC(=O)c3cnccn3)cc(=O)n2c1 ?
HT1080 IDH1KD tx: -3%; DT40 TDP1 CPT: 3%; KB-3-1 tox: inactive; KB-V1 MDR tox: inactive; HT1080-NT tox: -1%; DT40 TDP1 no CPT: 4%

What do the screens show for `CCOC(=O)c1ccc(N2C(=O)c3n[nH]c(-c4cccs4)c3C2c2ccc(O)c(OC)c2)cc1` (stereo not given)?
DT40 TDP1 CPT: inconclusive; KB-3-1 tox: inactive; KB-V1 MDR tox: inactive; DT40 TDP1 no CPT: 21µM*

What do the screens show for `COc1ccc(-c2nnc(-c3cccs3)o2)cc1OC`?
HT1080 IDH1KD tx: -22%; DT40 TDP1 CPT: -6%; KB-3-1 tox: inactive; KB-V1 MDR tox: 6.5µM*; HT1080-NT tox: -2%; DT40 TDP1 no CPT: -22%

Results for COc1cccc(/C=C/c2nc(C#N)c(N3CCCCCC3)o2)c1 ?
DT40 TDP1 CPT: inconclusive; KB-3-1 tox: inactive; KB-V1 MDR tox: inactive; DT40 TDP1 no CPT: 18µM*

How did CCc1noc2nc(C)n(CC(=O)O)c(=O)c12 do in these assays?
DT40 TDP1 CPT: 10%; KB-3-1 tox: inactive; KB-V1 MDR tox: inactive; DT40 TDP1 no CPT: -1%

How did Cc1nc2ccccc2c(=O)n1CCc1ccccc1 do in these assays?
HT1080 IDH1KD tx: 11%; DT40 TDP1 CPT: inconclusive; KB-3-1 tox: inactive; KB-V1 MDR tox: inactive; HT1080-NT tox: 11%; DT40 TDP1 no CPT: inconclusive
